According to PubChem BioAssay (Tox21):
Records with an inconclusive call do not appear. Where a call stands in place of a potency, no number is given. Activity calls are given as the source filed them. Calls come from the whole dose curve.

assay: p53 small molecule agonists, cell-based qHTS assay with rat liver microsomes: qHTS cell viability counter screen (AID 1963580); settings: p53RE-bla HCT-116 + rat microsomes, ATP viability, 16 h; series mostly up to 66 µM; note: nearly all actives have a fitted effect of over 45% in size
Description: National Center for Advancing Translational Sciences [NCATS]
Division of Preclinical Innovation [DPI]
U.S. Environmental Protection Agency [EPA]
National Institutes of Environmental Health Sciences [NIEHS]
National Toxicology Program [NTP]
U.S. Food and Drug Administration [FDA]
p53, a tumor suppressor protein, is activated following cellular insult, including DNA damage and other cellular stresses. The activation of p53 regulates cell fate by inducing DNA repair, cell cycle arrest, apoptosis, or cellular senescence. The activation of p53, therefore, is a good indicator of DNA damage and other cellular stresses. The CellSensor p53RE-bla HCT-116 cell line contains a stably integrated beta-lactamase reporter gene under control of the p53 response elements. The activation of the reporter gene under culture conditions can be detected by fluorescence intensity. This cell line was used to screen the Tox21 10K compound library in the condition of presence of rat liver microsomes and to identify agonists that activate the p53 signaling pathway after in vitro metabolic activation (Ooka et al., Archive of Toxicology 96:1975-1987, 2022). The cytotoxicity of the Tox21 compound library against the p53 RE-bla HCT-116 cell line was tested in parallel by measuring the intra cellular ATP content in the same wells.
Tox21 Assay Protocol Summary:
The p53RE-bla cells were dispensed at 4,000cells/3ul/well in 1536-well black-clear bottom plates. After the assay plates were incubated at 37 C, 5% CO2 incubator for 5 hours, 23 nL of compounds dissolved in DMSO, positive controls or DMSO only was transferred to the assay plate. Following compound addition, 3 uL of rat liver microsomes (Molecular Toxicology, Boone, NC) at final concentration of 0.5 mg/mL and 1uL of B-Nicotinamide adenine dinucleotide 2'-phosphate (NADPH) at final concentration of 0.5 mg/mL were transferred to the assay plate. The plates were incubated at 37 C for 16 hours. 1 uL of LiveBLAzer detection mixture was added to each well and the plates were incubated at room temperature in the dark for 2 h. Fluorescence intensity at 460 and 530 nm emission and 405 nm excitation were measured by an Envision plate reader. For cell viability readout that measures cytotoxicity, 4 ul/well of CellTiter-Glo reagent was added into the assay plates using a Flying Reagent Dispenser. After 30 min incubation at room temperature, the luminescence intensity in the plates was measured using a ViewLux plate reader.

SMILES	Potency
CCNc1nc(NC(C)C)nc(OC)n1	inactive
Nc1ccc(Cl)cc1	inactive
OCCSCSCCO	inactive
CCN	inactive
C=CCc1cc(OC)c2c(c1)OCO2	inactive
N#Cc1nn(-c2c(Cl)cc(C(F)(F)F)cc2Cl)c(N)c1S(=O)C(F)(F)F (stereo not given)	inactive
Cc1cccc(N)c1	inactive
CCCCOCCOP(=O)(OCCOCCCC)OCCOCCCC	inactive
N#Cc1ccccc1Cl	inactive
C=CCOC(N)=O	inactive
CCCN(CCOc1c(Cl)cc(Cl)cc1Cl)C(=O)n1ccnc1	inactive
CCC(C)n1c(=O)[nH]c(C)c(Br)c1=O (stereo not given)	inactive
O=[N+]([O-])O	inactive
Cc1ccc2cc(C)ccc2c1	inactive
CC(Cl)CCl (stereo not given)	inactive
c1ccc2c(c1)sc1ccccc12	inactive
CCNc1nc(Cl)nc(NCC)n1	inactive
CCCCOP(=O)(CCCC)OCCCC	inactive
CCC(=O)O[C@@H]1C=C2CCC3C(CCC4(C)C3CC[C@@H]4OC(=O)CC)C2CC1 (stereo not given in full)	inactive
CCc1ccccc1C	inactive

SMILES	Potency
CC(C)Oc1cc(-n2nc(C(C)(C)C)oc2=O)c(Cl)cc1Cl	inactive
C=C(Cl)CCl	inactive
CCBr	inactive
CC(=O)CC(c1ccc(Cl)cc1)c1c(O)c2ccccc2oc1=O (stereo not given)	inactive
O=C(CCN1CC1)OCC(CO)(COC(=O)CCN1CC1)COC(=O)CCN1CC1	inactive
CCOC(=O)C(C)OC(=O)c1cc(Oc2ccc(C(F)(F)F)cc2Cl)ccc1[N+](=O)[O-] (stereo not given)	inactive
Cc1cc(-c2cc(C)c(N)c(C)c2)cc(C)c1N	inactive
CCCOC(=O)c1cncn1C(C)c1ccccc1 (stereo not given)	inactive
COC[C@@H](NC(C)=O)C(=O)NCc1ccccc1	inactive
COc1ccc(CO)cc1	inactive
CCOP(=S)(OCC)SCSc1cc(Cl)ccc1Cl	inactive
COc1cc(OC)nc(NC(=O)NS(=O)(=O)c2ncccc2C(=O)N(C)C)n1	inactive
C[C@]12C=CC3=C4CCC(=O)C=C4CC[C@H]3[C@@H]1CC[C@@H]2O	inactive
CC(C)OC(=O)Cc1ccccc1	inactive
O=C(O)C1C(C(=O)O)C2(Cl)C(Cl)=C(Cl)C1(Cl)C2(Cl)Cl (stereo not given)	inactive
CNc1cnn(-c2cccc(C(F)(F)F)c2)c(=O)c1Cl	inactive
CC[n+]1ccccc1	inactive
CCOCN(C(=O)CCl)c1c(C)cccc1CC	inactive
CC(C)(C)OOC(C)(C)C	inactive
CN(C)CCc1c[nH]c2cccc(OP(=O)(O)O)c12	inactive
